# Measurements from ChEMBL document CHEMBL4513141, “CO-ADD screening of NIH (USA) - Clinical Collection” (2021).
# Potency and affinity values are given separately. Square brackets hold non-standard residues; d marks the D form. Peptide text beside a SMILES is read from it. pGlu = O=C1CC[C@@H](C(=O)O)N1; Thz = O=C(O)[C@@H]1CSCN1
# System: Klebsiella pneumoniae
# Details: Concentration 20 uM; ASSAY_TEST Inhibition of Bacterial Growth; detection method Absorption (OD600); MEDIA CAMHB; plate type 384well; NBS; CORNING #3640; time 18 hr
row,Structure (SMILES),Inhibition
1,Cl.O=C1c2c(O)ccc(O)c2C(=O)c2c(NCCNCCO)ccc(NCCNCCO)c21,7.11%
2,C#C[C@]1(O)CC[C@H]2[C@@H]3CCC4=CC(=O)CC[C@@H]4[C@H]3CC[C@@]21CC [LEVONORGESTREL],13.61%
3,Cl.O.c1cnc(N2CCN(Cc3ccc4c(c3)OCO4)CC2)nc1,3.33%
4,Cn1nnc2c(C(N)=O)ncn2c1=O [TEMOZOLOMIDE],7.88%
5,Cl.NC12CC3CC(CC(C3)C1)C2 [AMANTADINE HYDROCHLORIDE],13.94%
6,CCCCC(=O)OC1(C(=O)CO)CCC2C3CCC4=CC(=O)CCC4(C)C3C(O)CC21C (stereo not given),9.82%
7,CC1CC2C3CCC4=CC(=O)C=CC4(C)[C@@]3(Cl)C(O)CC2(C)C1(O)C(=O)CO (stereo not given in full),12.23%
8,CC(=O)O[C@H]1C[C@@H]2CC[C@@H]3[C@H](CC[C@@]4(C)[C@H]3C[C@H]([N+]3(C)CCCCC3)[C@@H]4OC(C)=O)[C@@]2(C)C[C@@H]1N1CCCCC1.[Br-] [VECURONIUM BROMIDE],-0.14%
9,CN(C)CCC(c1ccc(Cl)cc1)c1ccccn1.O=C(O)/C=C\C(=O)O (stereo not given) [CHLORPHENIRAMINE MALEATE],2.46%
10,CC(=CCC1=C(C)C(=O)c2ccccc2C1=O)CCCC(C)CCCC(C)CCCC(C)C (stereo not given),6.75%
11,CCC(C)(C)C(=O)O[C@H]1C[C@@H](C)C=C2C=C[C@H](C)[C@H](CC[C@@H]3C[C@@H](O)CC(=O)O3)[C@H]21 [SIMVASTATIN],-2.13%
12,COc1cc(C)nc(-n2nc(C)cc2OC)n1 [EPIRIZOLE],10.39%
13,Cl.NC[C@H]1CC[C@H](C(=O)Oc2ccc(CCC(=O)O)cc2)CC1 [CETRAXATE HYDROCHLORIDE],11.26%
14,C#C[C@]1(O)CC[C@H]2[C@@H]3[C@H](C)CC4=C(CCC(=O)C4)[C@H]3CC[C@@]21C [TIBOLONE],12.38%
15,CC(=O)OCC(CCn1cnc2cnc(N)nc21)COC(C)=O [FAMCICLOVIR],11.51%
16,CC(Cc1ccccc1)(NC(=O)CN)c1ccccc1.Cl (stereo not given) [REMACEMIDE HYDROCHLORIDE],8.63%
17,CCC1(c2ccccc2)C(=O)NCNC1=O [PRIMIDONE],7.75%
18,CC(C)(C#N)c1cc(Cn2cncn2)cc(C(C)(C)C#N)c1 [ANASTROZOLE],-11.78%
19,C[C@@H]1O[C@@H](OC[C@H]2O[C@@H](Oc3c(-c4ccc(O)c(O)c4)oc4cc(O)cc(O)c4c3=O)[C@H](O)[C@@H](O)[C@@H]2O)[C@H](O)[C@H](O)[C@H]1O [RUTIN],10.13%
20,CC[C@]1(O)C[C@@H]2CN(CCc3c([nH]c4ccccc34)[C@@](C(=O)OC)(c3cc4c(cc3OC)N(C=O)[C@H]3[C@@](O)(C(=O)OC)[C@H](OC(C)=O)[C@]5(CC)C=CCN6CC[C@]43[C@@H]65)C2)C1.O=S(=O)(O)O,3.74%
21,CC1=C(CC(=O)O)c2cc(F)ccc2/C1=C\c1ccc([S+](C)[O-])cc1 (stereo not given),14.02%
22,CC1=C(C(=O)O)N2C(=O)[C@@H](NC(=O)[C@H](N)c3ccccc3)[C@H]2SC1.O [CEPHALEXIN],2.49%
23,Cn1ccnc1S [METHIMAZOLE],12.71%
24,Sc1ncnc2nc[nH]c12 [MERCAPTOPURINE ANHYDROUS],7.84%
25,O=C1C(c2c(O)[nH]c3ccccc23)=Nc2ccccc21,6.26%
26,NC(=O)c1cccnc1 [NIACINAMIDE],11.31%
27,Nc1nc(N)c2nc(-c3ccccc3)c(N)nc2n1,-1.05%

# System: Candida albicans
# Details: 20 µM
row,Structure (SMILES),Inhibition
1,CCC(=O)O[C@]1(C(=O)CCl)[C@@H](C)C[C@H]2[C@@H]3CCC4=CC(=O)C=C[C@]4(C)[C@@]3(F)[C@@H](O)C[C@@]21C [CLOBETASOL PROPIONATE],0.73%
2,O=C1CC[C@@H](C(=O)N2CSC[C@H]2C(=O)O)N1 [PIDOTIMOD] ([pGlu]-[Thz]-OH),0.05%
3,CCN(CC)CCOC(=O)c1ccc(N)cc1.Cl [PROCAINE HYDROCHLORIDE],3.62%
4,Cc1nc(=O)c2cc(CN(C)c3ccc(C(=O)N[C@@H](CCC(=O)O)C(=O)O)s3)ccc2[nH]1 [RALTITREXED],2.26%
5,Cc1ccc(C)c(OCCCC(C)(C)C(=O)O)c1 [GEMFIBROZIL],8.15%
6,CC1(C)O[C@@H]2C[C@H]3[C@@H]4C[C@H](F)C5=CC(=O)C=C[C@]5(C)[C@H]4[C@@H](O)C[C@]3(C)[C@]2(C(=O)CO)O1 [FLUNISOLIDE],7.13%
7,Cc1cccc(C)c1NC(=O)C(C)N (stereo not given) [TOCAINIDE],1.33%
8,O=C1c2c(O)cc(O)cc2O[C@H](c2ccc(O)c(O)c2)[C@@H]1O,3.45%
9,OCc1cc(C(O)CNCCCCCCOCCCCc2ccccc2)ccc1O (stereo not given) [SALMETEROL],5.42%
10,O=C([O-])c1cc(=O)c2c(OCC(O)COc3cccc4oc(C(=O)[O-])cc(=O)c34)cccc2o1.[Na+].[Na+] [CROMOLYN SODIUM],2.62%
11,Nc1ccn([C@@H]2CS[C@H](CO)O2)c(=O)n1 [LAMIVUDINE],2.4%
12,Cl.O=C1c2c(O)ccc(O)c2C(=O)c2c(NCCNCCO)ccc(NCCNCCO)c21,-4.12%
13,C#C[C@]1(O)CC[C@H]2[C@@H]3CCC4=CC(=O)CC[C@@H]4[C@H]3CC[C@@]21CC [LEVONORGESTREL],3.12%
14,Cl.O.c1cnc(N2CCN(Cc3ccc4c(c3)OCO4)CC2)nc1,3.11%
15,Cn1nnc2c(C(N)=O)ncn2c1=O [TEMOZOLOMIDE],1.91%
16,Cl.NC12CC3CC(CC(C3)C1)C2 [AMANTADINE HYDROCHLORIDE],3.06%
17,CCCCC(=O)OC1(C(=O)CO)CCC2C3CCC4=CC(=O)CCC4(C)C3C(O)CC21C (stereo not given),3.16%
18,CC1CC2C3CCC4=CC(=O)C=CC4(C)[C@@]3(Cl)C(O)CC2(C)C1(O)C(=O)CO (stereo not given in full),3.02%
19,CC(=O)O[C@H]1C[C@@H]2CC[C@@H]3[C@H](CC[C@@]4(C)[C@H]3C[C@H]([N+]3(C)CCCCC3)[C@@H]4OC(C)=O)[C@@]2(C)C[C@@H]1N1CCCCC1.[Br-] [VECURONIUM BROMIDE],5.46%

row,Structure (SMILES),Inhibition
1,CN(C)CCC(c1ccc(Cl)cc1)c1ccccn1.O=C(O)/C=C\C(=O)O (stereo not given) [CHLORPHENIRAMINE MALEATE],4.73%
2,CC(=CCC1=C(C)C(=O)c2ccccc2C1=O)CCCC(C)CCCC(C)CCCC(C)C (stereo not given),3.2%
3,CCC(C)(C)C(=O)O[C@H]1C[C@@H](C)C=C2C=C[C@H](C)[C@H](CC[C@@H]3C[C@@H](O)CC(=O)O3)[C@H]21 [SIMVASTATIN],14.8%
4,COc1cc(C)nc(-n2nc(C)cc2OC)n1 [EPIRIZOLE],-0.63%
5,Cl.NC[C@H]1CC[C@H](C(=O)Oc2ccc(CCC(=O)O)cc2)CC1 [CETRAXATE HYDROCHLORIDE],4.33%
6,C#C[C@]1(O)CC[C@H]2[C@@H]3[C@H](C)CC4=C(CCC(=O)C4)[C@H]3CC[C@@]21C [TIBOLONE],6.29%
7,CC(=O)OCC(CCn1cnc2cnc(N)nc21)COC(C)=O [FAMCICLOVIR],2.72%
8,CC(Cc1ccccc1)(NC(=O)CN)c1ccccc1.Cl (stereo not given) [REMACEMIDE HYDROCHLORIDE],4.18%
9,CCC1(c2ccccc2)C(=O)NCNC1=O [PRIMIDONE],2.22%
10,CC(C)(C#N)c1cc(Cn2cncn2)cc(C(C)(C)C#N)c1 [ANASTROZOLE],1.23%
11,C[C@@H]1O[C@@H](OC[C@H]2O[C@@H](Oc3c(-c4ccc(O)c(O)c4)oc4cc(O)cc(O)c4c3=O)[C@H](O)[C@@H](O)[C@@H]2O)[C@H](O)[C@H](O)[C@H]1O [RUTIN],3.37%
12,CC[C@]1(O)C[C@@H]2CN(CCc3c([nH]c4ccccc34)[C@@](C(=O)OC)(c3cc4c(cc3OC)N(C=O)[C@H]3[C@@](O)(C(=O)OC)[C@H](OC(C)=O)[C@]5(CC)C=CCN6CC[C@]43[C@@H]65)C2)C1.O=S(=O)(O)O,2.01%
13,CC1=C(CC(=O)O)c2cc(F)ccc2/C1=C\c1ccc([S+](C)[O-])cc1 (stereo not given),3.98%
14,CC1=C(C(=O)O)N2C(=O)[C@@H](NC(=O)[C@H](N)c3ccccc3)[C@H]2SC1.O [CEPHALEXIN],2.01%
15,Cn1ccnc1S [METHIMAZOLE],5.56%
16,Sc1ncnc2nc[nH]c12 [MERCAPTOPURINE ANHYDROUS],11.2%
17,O=C1C(c2c(O)[nH]c3ccccc23)=Nc2ccccc21,9.69%
18,NC(=O)c1cccnc1 [NIACINAMIDE],2.62%
19,Nc1nc(N)c2nc(-c3ccccc3)c(N)nc2n1,4.35%
